Source: PubChem BioAssay AID686978 (National Center for Advancing Translational Sciences (NCATS), 2013)
Hit rate of the full screen: of about 420,000 compounds, about 64,000 (15%) were called active. Another 27% or so got no clear call; they are omitted. Calls follow the shape of the dose curve; as a rule, active = well fitted inhibition curve with a large enough effect; inconclusive = small, poorly fitted or top-dose-only effect; inactive = flat fitted curve, though single readings scatter. Not all results are given here. Entries that show only a call come without a potency.

Test: qHTS for Inhibitors of human tyrosyl-DNA phosphodiesterase 1 (TDP1): qHTS in cells in absence of CPT; also: nearly all actives have a fitted effect of over 55% in size
Settings: DT40 Tdp1-/- hTDP1 cells, no CPT, ATP luminescence, 48 h; activity change, negative = growth inhibition: at 46.2 µM (top of the series)
Summary of the method: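 Chicken DT40 Tdp1-/- cells complemented with human TDP1, screened without camptothecin (DMSO vehicle only), 400 cells/well. Compounds pin-transferred, cells incubated at 37 °C for at least 48 hr. Growth read as ATP-dependent luminescence (CellTiter-Glo, 30 min at RT).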
Potency is read from the fitted curve at half-maximal effect.

| SMILES | Potency |
| --- | --- |
| CCOC(=O)N1CCC(Nc2c(NCCN3CCN(c4cccc(Cl)c4)CC3)c(=O)c2=O)CC1 | inactive |
| CSCCC(NC(=O)c1ccco1)C(=O)NCCc1ccc(F)cc1 (centres undefined) | inactive |
| CSc1ccc(CN2CCC2(C)C(=O)NCc2ccccc2Br)cc1 (centres undefined) | 23.1 µM (active) |
| Cc1cc(NC(=O)CSc2nnc(-c3ccco3)n2N)no1 | inactive |
| N/C(Cc1ccc([N+](=O)[O-])cc1)=N\OC(=O)COc1ccc2ccccc2c1 | inactive |
| COc1ccc(N/C=C(\C2OC(=O)c3ccccc32)[N+](=O)[O-])cc1 (centres undefined) | 23.1 µM (active) |
| Cc1ccccc1NC(=O)NCC1CCN(Cc2cccc(Cl)c2)CC1 | inactive |
| Cc1cccc(C)c1NC(=O)CN1CCN(c2ccc(F)cc2)CC1 | 20.6 µM (active) |
| O=C1CC(c2ccccc2)=NN1c1ccc([N+](=O)[O-])cc1 | 16.4 µM (active) |
| COc1ccc(-c2cc(-c3ccc(F)cc3)nc3c2COc2ccccc2-3)cc1 | inactive |
| CC(C)NC(=O)NCCCCCCS(C)=O (centres undefined) | inactive |
| COc1ccc(C(CC(=O)c2ccccc2)S(=O)(=O)c2ccccc2)cc1 (centres undefined) | 18.4 µM (active) |
| O=C(O)CCCCCCCCc1cn(CN2C(=O)c3ccccc3C2=O)nn1 | inactive |
| CC(C)(C)NCC(O)COc1cccc2[nH]c(=O)[nH]c12 (centres undefined) | inactive |
| COCCNC(=O)CN(Cc1ccco1)C(=O)CCC(=O)Nc1nccs1 | inactive |
| O=C(CCN1CCN(c2ccccc2)CC1)NNC(=S)Nc1ccccc1 | inactive |
| O=C(NNC(=O)c1cc(-c2ccccc2Cl)nc2ccccc12)c1csc(N2CCOCC2)n1 | inactive |
| CCC(CC)C(=O)Nc1ccc(S(=O)(=O)Nc2nccs2)cc1 | inactive |
| CCCC(C)NC(=O)C1CCN(C(=O)C2CC(=O)N(c3ccc(C)cc3)C2)CC1 (centres undefined) | inactive |
| O=C(NCc1cccnc1)Nc1ccccc1F | inactive |
| O=C(NN1C(=O)C2C(C1=O)C1C=CC2C12CC2)c1ccccc1Cl (centres undefined) | inactive |
| O=C(CCNC(=O)C1CCN(S(=O)(=O)c2ccccc2)CC1)NC1CC1 | inactive |
| CCOC(=O)C1CCN(C(c2ccc(F)cc2)c2sc3nc(-c4ccco4)nn3c2O)CC1 (centres undefined) | inactive |

| SMILES | Potency |
| --- | --- |
| CS(=O)(=O)N1CCCC(C(=O)Nc2ccccc2C(F)(F)F)C1 (centres undefined) | inactive |
| O=C(Nc1cccc(F)c1)N1C2CCC1CC(O)(c1cccnc1)C2 (centres undefined) | inactive |
| CCCS(=O)(=O)N1CCCC(C(=O)NCCN2CCCCC2C)C1 (centres undefined) | inactive |
| CN(CCOc1ccc(CC2SC(=O)NC2=O)cc1)c1ccccn1 (centres undefined) | inactive |
| Cc1cccc(NC(=O)c2nc(S(=O)(=O)Cc3ccccc3)ncc2Cl)c1 | 2.06 µM (active) |
| Cc1cc(C)n(C(=O)CCNC(=O)c2ccccc2Cl)n1 | inactive |
| O=C(O)C1=C/C(=C/C=[N+]2c3cc(O)c(O[C@H]4OC(CO)[C@@H](O)[C@@H](O)[C@@H]4O)cc3C[C@@H]2C(=O)[O-])C[C@H](C(=O)O)N1 (some centres undefined) | inactive |
| O=C(CN1C(=O)/C(=C\c2ccccc2F)SC1=S)Nc1nc2ccccc2s1 | inactive |
| Cc1ccc(-c2nn(-c3ccccc3)cc2C(=O)NC2CCC(O)CC2)cc1 (centres undefined) | inactive |
| Cc1ccc(NC(=S)NCCc2ccc(Cl)cc2)c(C)c1 | 18.4 µM (active) |
| O=C(Oc1ccccc1)Oc1ccc2c(c1)oc(=O)c1ccccc12 | inactive |
| COc1ccc(C(=O)NCCCN2CCOCC2)cc1Br | inactive |
| Cc1ccc(C)c(N2CCN(C(=O)Cc3c(C(=O)O)c(C)cn3C)CC2)c1 | inactive |
| CCCN=C1NC(=O)C(CC(=O)NCCc2ccc(OC)c(OC)c2)S1 (centres undefined) | inactive |
| CCOCCn1c(C(C)C)nc2ccccc21 | inactive |
| CCOC(=O)c1cc2ccccc2n1CC(=O)c1ccccc1 | inactive |
| COCCNC(=O)CSc1nc2c(n1-c1ccccc1)CCCC2 | inactive |
| Cc1nnc(C)n1/N=C/c1ccc(C(C)C)cc1 | inactive |
| C/C(=N\NC(=S)NCc1ccccc1)C1CCCCC1 | 6.51 µM (active) |
| C=CCC[C@H](CCCCC)OC(=O)/C=C/[C@H](O)[C@@H](O)C[C@@H](O)CC=C | 14.6 µM (active) |
| CN(C)S(=O)(=O)c1ccc(NC(=O)COC(=O)c2n[nH]c3ccccc23)cc1 | 13 µM (active) |
| COC(=O)[C@H](Cc1ccccc1)NC(=O)N1CC(C)OC(C)C1 (some centres undefined) | inactive |
| CC(=O)Nc1ccc(S(=O)(=O)N(C)CC(=O)NCCC2=CCCCC2)cc1 | inactive |

| SMILES | Potency |
| --- | --- |
| C=CC1=C(C(=O)O)N2C(=O)[C@@H](NC(=O)/C(=N\OCC(=O)O)c3csc(N)n3)[C@H]2SC1 | inactive |
| OCC(O)C1OCOC(C(O)CO)C1O (centres undefined) | inactive |
| CCCS(=O)(=O)NCc1c(C)ncc2c1CCN(C(=O)c1ccc(F)c(F)c1)C2 | inactive |
| C[n+]1ccccc1C1CCCC/C1=N\Nc1ccc([N+](=O)[O-])cc1[N+](=O)[O-] (centres undefined) | inactive |
| C#CCOCCOCCOCCNc1nc(N2CCN(C(=O)Cn3cc(CCO)nn3)CC2)nc(N2CCN(C(=O)[C@H](CCCCN)n3cc(CCCC)nn3)CC2)n1 | inactive |
| O=S(=O)(NCc1ccccn1)c1ccc(Br)s1 | inactive |
| CCN(CC)S(=O)(=O)c1ccc(N(C)CCc2ccc(OC)c(OC)c2)nc1 | 20.6 µM (active) |
| O=C(CSc1nnc(-c2ccccn2)n1-c1ccccc1)Nc1ccc2c(c1)OCO2 | inactive |
| C[C@H](CO)N1C[C@H](C)[C@H](CN(C)C(=O)Nc2ccc3c(c2)OCO3)Oc2ncc(Br)cc2C1=O | inactive |
| CN(CC(=O)Nc1c(Cl)cccc1Cl)C(=O)CNC(=O)C1CCCCC1 | inactive |
| Cc1cc(NC(=O)c2ccc(F)cc2)ccc1NC(=O)c1ccco1 | inactive |
| CS(=O)(=O)Nc1cccc(C2=NN(S(=O)(=O)c3ccccc3)C(c3cccs3)C2)c1 (centres undefined) | inactive |
| CCc1nnc(NC(=O)CSc2nc3c(c(=O)n2-c2ccccc2OC)SCC3)s1 | inactive |
| CC(C)(C)n1nnc(CCc2nnn(C(C)(C)C)n2)n1 | inactive |
| C[C@H](CO)N1C[C@H](C)[C@@H](CN(C)S(=O)(=O)c2ccc(Oc3ccccc3)cc2)OCc2cn(nn2)CCCC1=O | inactive |
| O=C(Cn1nnc(-c2ccccc2)n1)NCc1ccccc1 | inactive |
| Cc1ccc(Nc2cc(=O)n(C3CCCCC3)c(=O)[nH]2)cc1C | inactive |
| CC(=O)N(c1ccc2oc(=O)sc2c1)S(=O)(=O)c1ccc(C)cc1 | 16.4 µM (active) |
| CC(C)Nc1nc(NCCOc2ccccc2Cl)c2sccc2n1 | 20.6 µM (active) |
| CC1Cc2ccccc2N1S(=O)(=O)c1cccc(C(=O)OCC(=O)N2CCOCC2)c1 (centres undefined) | inactive |
| CC(NC(=O)CCc1cn(Cc2ccccc2Cl)c2ccccc12)c1ccccc1 (centres undefined) | 23.1 µM (active) |
| Nc1nc2c(Br)ccc(Br)c2cc1C(=O)NCCc1ccccc1 | inactive |
| CCc1nn(CCCC(=O)NC(C)c2ccccc2)c(=O)c2cc3occc3n12 (centres undefined) | inactive |
